Screening data from PubChem.
The full list was thinned out, with hits kept by preference.
ALR inh = inhibitors of human sulfhydryl oxidase ALR | P55789 | purified ALR, DTT oxidation, H2O2 HRP-luminol luminescence | inhibition, % (no concentration beside the values) | hit rate 3.8% among 290,000;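 active means mean replicate inhibition above about 79%, with every replicate also reaching it, limit read from the data; inconclusive means only one of the two criteria met; inactive means mean below limit and not every replicate reaching it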
PglD DTNB = PglD (C. jejuni) enzyme inhibition; inhibition, % at 12.5 µM; hit rate 0.098% among 360,000; purified PglD enzyme, DTNB colorimetric CoA detection; in the data active means inhibition above about 16%, passing the limit was not always enough; inconclusive means no clear call, values can overlap the other calls
CendR NRP1 mod = NRP-1/CendR interaction modulation. FAM-RPARPAR peptide binding to NRP-1, fluorescence polarization. O14786. inhibition, % at 25 µM. hit rate 0.85% among 360,000;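 active means inhibition or corrected inhibition above about 18%, plus a signal ratio from 0.5 to 1.5, limit read from the data, passing the limit was not always enough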
PDI turbidity = inhibitors of human protein disulfide isomerase | P07237 | PDI insulin aggregation turbidity, A650, 90 min | inhibition, % at 10 µM | hit rate 0.052% among 350,000 | AID 588391;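 active means mean inhibition across replicates of 30% or more, whatever share of single replicates reach that level; inconclusive means mean inhibition below 30% while every single replicate reaches 30%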
ARNT TACC3 PPI = disrupts binding between human ARNT and TACC3; AlphaScreen His-ARNT PAS-B/GST-TACC3 binding, luminescence; TACC3 fragment carries E629A point mutation; hit rate 0.66% among 390,000; inhibition, % at 9.99 µM; AID 623870; Q9Y6A5;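 active means mean inhibition of replicates at least 50% and at least half of replicates each reaching 50%; inconclusive means half or more replicates reach 50% but mean below 50%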;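 further: 0% = complete ARNT plus TACC3 wells and 100% = ARNT alone without TACC3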
ERp5 inh = blocks human ERp5 reductase activity on insulin | Q15084 | ERp5 insulin aggregation, absorbance 650 nm, 90 min | inhibition, % at 9.99 µM | hit rate 0.05% among 350,000 | AID 651711;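 active means mean replicate inhibition above about 25%, with every replicate also reaching it, limit read from the data, passing the limit was not always enough; inconclusive means only one of those two criteria met; inactive means neither criterion met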
Starred values were filed as active, the others as inactive; ? = inconclusive; . = no result shown.

SMILES	ALR inh	PglD DTNB	CendR NRP1 mod	PDI turbidity	ARNT TACC3 PPI	ERp5 inh
Cc1csc(=O)n1CCC(=O)OCC(=O)Nc1ccc(C(N)=O)cc1	-17	2	23*	6	0	-2
O=C(O)COc1ccc(Oc2ccccc2)cc1	-4	-3	-21	6	-3	.
O=C(Nc1ccccc1F)N1CC(=O)N2[C@H](CO)[C@H](c3ccc(C#CC4CCCC4)cc3)[C@@H]2C1	.	.	.	.	.	4
COC(=O)C(C)Sc1nnc(SC(C)C(=O)OC)s1 (stereo unspecified)	-8	5	36*	-4	0	1
O=C(CSCc1ccc(Cl)cc1)Nc1cccc(C(=O)Nc2ccccc2C(=O)O)c1	98*	6	-15	-9	24	.
COC(=O)c1ccc(Cn2nnc3c(=O)[nH]c(C4CCCN(S(=O)(=O)c5cccc(Cl)c5)C4)nc32)cc1 (stereo unspecified)	-12	3	27*	-3	-6	1
Cc1cc2cc(C)c(SCC(=O)NCc3ccco3)nc2cc1C	0	.	-1	0	-1	-5
COc1ccc(-n2c(O)c(/C=N/NS(=O)(=O)c3cccc([N+](=O)[O-])c3)c3ccccc3c2=O)cc1OC	89*	.	-160	-5	4	-3
CC(CCc1ccccc1)NC(=O)CN1CCN(Cc2ccccc2)C1=O (stereo unspecified)	-4	-3	-12	5	-5	.
COc1cccc(NC(=O)CN(C)CC(=O)Nc2ccc3c(c2)OCO3)c1	-3	-5	13	9	8	1
Cc1cc[n+](-c2[nH]c(=O)sc2/C=N/NC([S-])=Nc2ccccc2)cc1	63	.	55*	5	7	-4
C[C@H](CO)N1C[C@H](C)[C@@H](CN(C)Cc2ccc(Cl)c(Cl)c2)Oc2ccc(NC(=O)c3ccncc3)cc2C1=O	.	7	.	.	8	-8
NC(=O)C1CCN(C(=O)c2cccc(S(=O)(=O)N3CCc4ccccc4C3)c2)CC1	3	.	-6	-3	0	?
Oc1ccc(C2=NNC(=NCc3ccc4c(c3)OCO4)SC2)c(O)c1	95*	-1	-11	20	9	.
CC1=Nc2cccc3cccc(c23)N1C	99*	.	9	1	13	.
COc1ccc(/C=N\NC(=O)CCN2CCN(c3ccccc3)CC2)cc1OC	98*	-3	-3	9	38	.
C[C@@H]1CN([C@@H](C)CO)C(=O)c2cc(NC(=O)Cn3cnnn3)ccc2O[C@@H]1CN(C)C(=O)Nc1ccccc1	.	2	.	.	14	11
CO[C@@H]1CN(C)C(=O)c2cc(NS(=O)(=O)c3cn(C)cn3)ccc2OC[C@H](C)N(CCC(F)(F)F)C[C@@H]1C	.	-3	.	.	-3	4
COc1ccc(N/N=C(\C#N)C(N)=O)cc1	98*	.	5	4	.	3
COc1cc(C=O)ccc1O	.	-5	0	-14	.	6
COc1ccc(CNC(=O)c2ccc3c(c2)N(C)CCS3)cc1	96*	-4	-1	.	1	0
CC1CCC(NC(=O)CSc2nncn2C)CC1 (stereo unspecified)	2	9	23*	3	-3	3
Cc1[nH]c2ccccc2c1C(C[N+](=O)[O-])c1cccc(O)c1 (stereo unspecified)	98*	.	0	3	10	4
O=[N+]([O-])c1cc(Cl)c(O)c2ncccc12	.	.	4	3	57*	-8
CCOC(=O)C1CCN(S(=O)(=O)c2cccc(-c3cn4cccc(C)c4n3)c2)CC1	-6	1	1	-1	.	-1
O=C(NCC1CC1)c1onc(CSc2nc3ccccc3[nH]2)c1C(=O)NCC1CC1	.	-3	26*	-4	-3	-10
O=C(c1ccccn1)N1C[C@@H]2[C@H](c3ccccc31)[C@H](CO)N2C(=O)C1CC1	.	6	.	.	49*	-5
